The results in this text go back to PubChem BioAssay (NCI).

SMILES strings stand for the structures. Where “and” joins values, the source holds several entries; their conditions need not be identical. Equal entries are not always repeated. The panel holds about 83,000 compounds, 20% with a hit somewhere; the sample as a whole holds those more often.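 Compound tested at a single concentration for 48 hours in 96-well plates; a percent growth value below 10 was scored as active.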 Calls of active or inactive are those of the source.

In this assay the test system is MDA-MB-468 breast. Briefly: NCI-60 one-dose screen, 48 h (100 = growth as untreated, 0 = no growth, -100 = all killed). The settings on record: 10 µM unless noted.

Take `COc1cc(/C=C/[N+](=O)[O-])c([N+](=O)[O-])cc1OC`: the growth was -71.2% (active).

`C/C(=C\c1ccn(-c2ccc(N)cc2)n1)[C@@H]1C[C@@H]2O[C@]2(C)CCC[C@H](C)[C@H](O)[C@@H](C)C(=O)C(C)(C)[C@@H](O)CC(=O)O1`: the growth is 13.9% (inactive).

Regarding `Cc1cc(CCl)c(C)cc1CCl`, the growth is -59.9% (active).

In the case of `NC(=Nc1ccccc1)N[N+](=O)[O-]`, the growth was 92.2% (inactive).

On to `CCC[CH2][Sn]([CH2]CCC)([CH2]CCC)[O]C(=O)c1ccc(Cl)cc1Cl`, for which the growth is -80.7% (active).

In the case of `CCCCCN(CCCCC)CC(O)c1ccc(C)c(Cl)c1` (stereo not given), the growth is 99.9% (inactive).

In the case of `CC/C(=C/c1ccc(OC)cc1OC)[N+](=O)[O-]`, the growth was -6.94% (active).

Turning to `Oc1cc(Cl)ccc1Oc1ccc(Cl)cc1Cl`, the growth is 7% (active).

On to `OCCNC1CCCCC1`, for which the growth is 109% (inactive).

Turning to `COC(=O)[C@@H](C)C[C@H](Cc1ccccc1)NC(=O)c1csc([C@@H](C[C@H](C(C)C)N(C)C(=O)[C@@H](NC(=O)[C@H]2CCCN2C)C2CC2)OC(C)=O)n1`, the growth was -9.22% (active).

Regarding `O=P(Oc1ccc(Cl)cc1)(N1CC1)N1CC1`, the growth was 54.1% (inactive).

Take `CC1=C2C(=C[C@@](C)(COC(=O)c3ccc(S(=O)(=O)F)cc3)[C@@H]2OC(=O)c2ccc(S(=O)(=O)F)cc2)C(=O)[C@](C)(O)C12CC2`: the growth was -76.8% (active).

With `[Br][Pb]([c]1ccccc1)([c]1ccccc1)[c]1ccccc1`, the growth is -88.2% (active).

Turning to `COC(=O)C1CCC(NC(=O)c2csc([C@@H](C[C@H](C(C)C)N(C)C(=O)[C@@H](NC(=O)[C@H]3CCCCN3C)C(C)C)OC(C)=O)n2)CC1` (stereo not given in full), the growth is 27.9% (inactive).

Consider `Cn1c(O)c(N=O)c(=O)n(C)c1=O`, for which the growth was 112% (inactive) and 106% (inactive).

As for `CNC(=O)Oc1ccccc1`, the growth was 101% (inactive).

Take `CC[C@@H]1[C@@H](C)O[C@@](O)([C@@H](C)[C@H](O)[C@H](C)[C@H]2OC(=O)/C=C/C=C/[C@H](C)[C@@H]([C@@H](C)[C@@H](O)[C@H](C)[C@@]3(O)C[C@@H](O[C@H]4C[C@@H](O)[C@H](O)C(C)O4)[C@H](CC)[C@@H](C)O3)OC(=O)/C=C/C=C/[C@@H]2C)C[C@H]1O[C@@H]1C[C@@H](O)[C@H](O)C(C)O1` (stereo not given in full): the growth was -83.6% (active).

In the case of `COc1ccc(/C=C\c2cc(OC)c(OC)c(OC)c2)cc1OCC(=O)Nc1nc2ccc(F)cc2s1`, the growth was 37.3% (inactive).

With `CC(C)N=C(NC(C)C)N1CC1`, the growth is 118% (inactive).

Turning to `CCC(=O)Nc1ccc(Cl)c(Cl)c1`, the growth was 101% (inactive).

`CC(=O)N1N=C(c2ccccc2)CC1c1sc(N(CCCl)CCCl)nc1Cl` (stereo not given): the growth was 92.6% (inactive).

Regarding `CCC[CH2][Sn]([CH2]CCC)([CH2]CCC)[O]c1ccc(Cl)cc1Cl`, the growth was -98.7% (active).

Turning to `CN(C)c1ccc(N)cc1`, the growth was 98% (inactive) and 5.01% (active).

Turning to `N#CC(NC(=O)CCl)=C(Cl)Cl`, the growth is -48.2% (active).

Consider `CC(=O)O[C@H]1CC[C@H]2[C@@H]3CC[C@H]4CC=C(C)C[C@]4(C)[C@H]3CC[C@]12C`, for which the growth was 105% (inactive).

For `Nc1c(F)cc(-c2nc3cc(F)ccc3[se]2)cc1F`, the growth was -39.8% (active).

Consider `COC(=O)[C@@H](C)C[C@H](Cc1ccccc1)NC(=O)c1cccc([C@@H](C[C@H](C(C)C)N(C)C(=O)[C@@H](NC(=O)[C@H]2CCCCN2C)C(C)C)OC(C)=O)n1`, for which the growth was 10.1% (inactive).

Consider `CC[C@H](C)[C@H](NC(=O)c1nccn1C)C(=O)N(C)[C@H](C[C@@H](OC(C)=O)c1nc(C(=O)N[C@@H](Cc2ccccc2)C[C@H](C)C(=O)OC)cs1)C(C)C`, for which the growth is 25.7% (inactive).

In the case of `Cc1sc2c(c1C)C(c1ccc(Cl)cc1)=N[C@@H](CC(=O)OC(C)(C)C)c1nnc(C)n1-2`, the growth is -10.8% (active).

On to `O=C(CCl)c1ccc([N+](=O)[O-])o1`, for which the growth is -49.5% (active).

In the case of `Cc1ccccc1NC(=NCCCN1CC1)Nc1ccccc1C`, the growth is 54.7% (inactive).

Take `Nc1cccc(CC(=O)Nc2ccc(S(=O)(=O)F)cc2)c1`: the growth was 90.2% (inactive).

With `C=C[Se]CC(=O)/C=C/c1ccccc1`, the growth is 85.6% (inactive).

Turning to `CC(C)CCC[C@@H](C)[C@H]1CC[C@H]2[C@@H]3CC=C4C[C@@H](OC(=O)Cc5ccc(N(CCCl)CCCl)cc5)CC[C@]4(C)[C@H]3CC[C@]12C`, the growth is 107% (inactive).

In the case of `CN1CC(CNC(=O)OCc2ccccc2)CC2c3cccc4c3c(cn4C)CC21` (stereo not given), the growth is -42.6% (active).
